Screens (PubChem)
SNCA viab count = reduces viability of HEK-293 SNCA reporter cells | HEK-293-SNCA-luc viability, GF-AFC fluorescence, 24 h | Potency, µM (series often up to 57.1 µM), most hits filed as cytotoxic | AID 1671193 | 150,000 compounds, 0.12% hits; also: nearly all actives have a fitted effect of over 30% in size
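Cytotoxicity counterscreen: after 24 h compound treatment of genome-edited SNCA-luciferase HEK-293 cells, live-cell protease substrate GF-AFC read by fluorescence after 30 min; activity scaled between DMSO (0%) and medium-only (-100%), curves Hill-fitted.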
KDM5B inh = inhibitors of human KDM5B histone demethylase | 220,000 compounds, 2.6% hits | KDM5B demethylase, FDH-coupled NADH fluorescence (FDH is formaldehyde dehydrogenase) | Potency, µM (doses to about 57.7 µM), most hits filed as inhibitors; also: nearly all actives have a fitted effect of over 70% in size
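Measured: NADH fluorescence change, 30 min, RT. System: KDM5BΔAP 200 nM final, H3K4me3 peptide, α-KG, Fe(II), ascorbate, NAD⁺ plus FDH, pH 7.5 HEPES. Compounds: titrated, 10 min pre-incubation with enzyme.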
IP6K1 inh = blocks human inositol hexakisphosphate kinase 1; AID 1645851; IP6K1 kinase, ADP-Glo luminescence, 2 h; hits give low values; activity change, % (series mostly up to about 58 µM); 140,000 compounds, 0.81% hits; in the data active = activity change below about -25%
Target sequence (Q92551 whole entry, looked up): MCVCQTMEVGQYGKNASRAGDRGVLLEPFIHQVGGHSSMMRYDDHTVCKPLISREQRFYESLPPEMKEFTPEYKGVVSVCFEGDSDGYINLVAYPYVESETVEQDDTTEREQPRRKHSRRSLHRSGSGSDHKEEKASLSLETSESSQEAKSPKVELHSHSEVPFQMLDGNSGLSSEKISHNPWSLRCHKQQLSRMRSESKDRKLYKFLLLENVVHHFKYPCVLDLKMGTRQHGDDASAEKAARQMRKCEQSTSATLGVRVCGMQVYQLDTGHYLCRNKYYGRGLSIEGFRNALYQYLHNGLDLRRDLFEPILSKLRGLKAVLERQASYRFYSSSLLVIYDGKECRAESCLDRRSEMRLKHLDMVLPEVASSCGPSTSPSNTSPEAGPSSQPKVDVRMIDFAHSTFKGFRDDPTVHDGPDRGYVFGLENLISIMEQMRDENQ
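ADP-Glo luminescence measures ADP made by human IP6K1 during a 2 h RT reaction with ATP/IP6 (mix at 1.3 mM/130 uM); top library doses 57.5 and 19.1 uM final.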
SNCA expr inhib = reduces expression of the alpha-synuclein gene; HEK-293 SNCA-luciferase knock-in, luminescence, 24 h; Potency, µM (top dose mostly 57.2 µM), usual class: inhibitors; 140,000 compounds, 0.17% hits; also: nearly all actives have a fitted effect of over 45% in size
Large screens that a line does not name were inactive. The list is not random: actives were taken first. Their share in the collection is about 2.9%. Unless noted, calls follow the shape of the dose curve; as a rule, active = well fitted curve in the direction sought with a large enough effect; inconclusive = small, poorly fitted or top-dose-only effect, or another doubt; inactive = no such curve, though single readings can be large; an effect the other way counts as inactive or inconclusive.

CCc1ccc(N2CC(c3noc(-c4ccccc4)n3)CC2=O)cc1 (centres undefined)	none
C=CCNCc1ccc(Br)cc1	none (no result: SNCA viab count, IP6K1 inh, SNCA expr inhib)
Cc1cc(N2CCNC(c3ccccc3)C2)n2nc(C)c(C)c2n1 (centres undefined)	SNCA viab count inconclusive
CN(C)c1ccc2ncc(Nc3ccccc3Cl)n2n1	KDM5B inh 35.5µM
CCN(CC)c1cc(CCC(=O)NCc2ccc(Cl)cc2)ccn1	KDM5B inh 22.4µM
CCCNC(=O)c1ccc(NC(=O)c2ccc(F)cc2)cc1	none (no result: SNCA viab count, IP6K1 inh, SNCA expr inhib)
Cc1oc2cc(OCC(N)=O)ccc2c(=O)c1Oc1ccc(-c2ccccc2)cc1	none (no result: SNCA viab count, IP6K1 inh, SNCA expr inhib)
Cc1cnc(N2CC3CCC(C2)N3CC(F)(F)F)s1	KDM5B inh 56µM
CCc1ccc(CNC(=O)c2cc3n(n2)CC(c2ccc4c(c2)OCO4)OC3)cc1 (centres undefined)	KDM5B inh 25.1µM
COc1ccc(CC(=O)N2CC3CC(C2)[C@H]2CCCC(=O)N2C3)cc1 (some centres undefined)	none
Cc1ccc(C(=O)NCc2nnc3ccc(-c4ccccc4)nn23)s1	KDM5B inh inconclusive
COc1ccc(-c2cc(C(=O)NCc3cnn(C)c3)c3c(c2)N(C)CCO3)cc1	KDM5B inh 35.5µM, SNCA expr inhib inconclusive
Cc1cccc(C)c1NC(=O)CNC(=O)CCc1ncc(-c2ccc(F)cc2F)o1	none (no result: SNCA viab count, IP6K1 inh, SNCA expr inhib)
COC(=O)CC(NC(=O)Cc1cc(C(C)=O)ccc1OC)c1cccs1 (centres undefined)	none (no result: SNCA viab count, IP6K1 inh, SNCA expr inhib)
COc1ccc(CN2CCNc3cnc(Nc4cccnc4)cc3C2)cc1O	KDM5B inh 35µM
CC(=O)Nc1ccc(NC(=O)c2cc3n(n2)CC(c2ccc(Br)cc2)OC3)cc1 (centres undefined)	KDM5B inh inconclusive, SNCA expr inhib inconclusive
CN1CCN(Cc2ccc(NC(=O)Nc3ccc(Oc4cc(NC(=O)C5CC5)ncn4)cc3)cc2C(F)(F)F)CC1	SNCA viab count inconclusive, SNCA expr inhib 0.48µM (no result: KDM5B inh)
O=C(c1nnc(CNCc2cccc(F)c2)n1-c1cccnc1)N1CCC[C@@H]1C(c1ccccc1)c1ccccc1	none
COCCNC[C@@H]1C=C(C)[C@H](Cc2nnc(-c3ccc(N(C)C)cc3)o2)C[C@H]1C(C)C	SNCA viab count inconclusive, KDM5B inh 28.2µM
O=C(CCC1CCN(C(=O)c2ccccc2)CC1)NCCCN1CCCc2ccccc21	KDM5B inh 10µM
COc1ccccc1-c1cnc(NC(=O)c2cnccn2)c2c1CCO2	KDM5B inh 35.5µM
CNC(=O)N1CCC(C2CCN(C(=O)NC(C)C)C2)CC1 (centres undefined)	none
CCOc1ccc(S(=O)(=O)N(CC)CC)cc1NC(=O)c1cccc(CN2CCCC2=O)c1	none (no result: SNCA viab count, IP6K1 inh, SNCA expr inhib)
COc1ccc(CNC(=O)C2CCN(S(=O)(=O)c3cn(C)cn3)CC2)cc1	none
CN1C(=O)C(c2ccccc2)CC12CCN(C(=O)CN1CCCC1)CC2 (centres undefined)	KDM5B inh 25µM
CN(C)c1nc2c(c(=O)[nH]1)CCN(Cc1ccc(Cl)c(F)c1)CC2	KDM5B inh 28µM
Cc1cc(-c2cc(-c3cccs3)nc3c(C)noc23)ccn1	KDM5B inh 28µM
CCN(CC1CCCO1)C(=O)c1ccc2nc(-c3ccc(F)cc3)cn2c1 (centres undefined)	KDM5B inh 22µM
CN1CC(=O)N(c2ccccc2)Cc2c1ncnc2N1CCc2ccccc2C1	KDM5B inh 25.1µM
COCCN1Cc2ccc(Nc3ccc(OC)cc3)nc2C(C)(C(=O)NC(C)C)C1 (centres undefined)	none
Cc1ccc(C#N)c(NCc2cccnc2N2CCN(c3ccccn3)CC2)n1	KDM5B inh 28µM
CCc1noc(-c2cccn3c(CNC(=O)c4cccc(OC)c4)nnc23)n1	KDM5B inh 22.4µM, SNCA expr inhib inconclusive
COC(=O)C1=COC(OC2OC(CO)C(O)C(O)C2O)C2C1CC(OC(=O)C(O)CC(=O)O)C2C (centres undefined)	none (no result: KDM5B inh, SNCA expr inhib)
COc1nc2nc(CCc3ccccc3)n(C)c2cc1-c1cccc(CO)c1	KDM5B inh 35.5µM
Cc1cc(C)c(CNC(=O)c2nc(-c3cccnc3)cc3c2ccn3C(C)C)c(=O)[nH]1	none
CC(C)Cc1nc2nccc(-c3ccsc3)n2n1	KDM5B inh 28µM
COc1ccc(NC(=O)c2cc3n(n2)CC(c2ccc(Br)cc2)OC3)cc1OC (centres undefined)	SNCA viab count inconclusive, KDM5B inh inconclusive
CCCNC(=O)Cc1csc2nc(C)c(-c3cc(C)n(-c4cccc(C)c4C)n3)c(=O)n12	KDM5B inh inconclusive
Cc1nc(N2CCOCC2)cc(N2CCN(C(=O)c3cccc(C(F)(F)F)c3)CC2)n1	none (no result: SNCA viab count, IP6K1 inh, SNCA expr inhib)
COc1ccc(C2Cn3cnc(-c4nc(-c5ccc6c(c5)OCO6)no4)c3CO2)cc1 (centres undefined)	KDM5B inh 14.1µM
Cc1ccc(C(O)Cn2ccn3nc(-c4ccc(F)cc4)cc3c2=O)cc1 (centres undefined)	KDM5B inh 14µM
O=C(Nc1ccc(Cl)cc1)Nc1ccc(Cc2ccncc2)cc1	none (no result: SNCA viab count, IP6K1 inh, SNCA expr inhib)
O=C1NCC2(CCCN(C(=O)c3cnc4c(O)cccn4c3=O)C2)O1 (centres undefined)	KDM5B inh 31.6µM
Cc1cc(C(=O)N[C@@H]2CN(c3ccncn3)C[C@H]2CN(C)C)no1	none
COc1ccc([C@@H]2CN(c3ncccc3C#N)C[C@H]2NC(C)=O)cc1	KDM5B inh 28µM
O=c1cc(-c2ccccn2)oc2c(NC3CCOCC3)nccc12	KDM5B inh 32µM
COc1cccc(-c2ccc3c(N)c(C(=O)Nc4cc(F)ccc4F)sc3n2)c1	SNCA viab count inconclusive
COc1ccccc1-c1n[nH]c2c1CC(=O)N(c1ccccc1)C2	none
O=C(c1ccc(F)cc1)N1CCCC(C(=O)N2CCCC(c3nc4ncccc4[nH]3)C2)C1 (centres undefined)	none (no result: KDM5B inh)
CCC(c1cccs1)N1C(=O)[C@H]2CN(CCC(C)C)C[C@H]2C1=O (some centres undefined)	SNCA viab count inconclusive, SNCA expr inhib 3.5µM
CN(C)C[C@@H]1CN(c2ncccn2)C[C@H]1NS(=O)(=O)c1cccnc1	KDM5B inh 25.1µM
COc1cc(NS(=O)(=O)c2cc(-c3n[nH]c(=O)c4c3CCCC4)ccc2C)cc(OC)c1	none (no result: SNCA viab count, IP6K1 inh, SNCA expr inhib)
CN1CCN(c2cc(=O)c3ccnc(-c4ccccc4F)c3o2)CC1	KDM5B inh 35µM
COc1ncc(-c2cc(C(=O)NCc3cccnc3)c3c(c2)N(C)CCO3)cn1	none
Cc1noc(C)c1CC(=O)N1CCC2(CC1)CC(OCC1CC1)CCO2 (centres undefined)	none
COc1ccccc1C(=O)N1CCC2(CC1)COc1ccccc1NC2=O	none
COCCCNC(=O)C1(CCO)CCN(c2ncccn2)C1 (centres undefined)	KDM5B inh inconclusive
CCCCCCOc1ccc(NC(C)=O)cc1	none (no result: SNCA viab count, IP6K1 inh, SNCA expr inhib)
O=C(CCNc1c(-c2ccccc2)nc2cnccn12)N1CCCC1	SNCA viab count inconclusive, KDM5B inh 28µM
COc1ccc(-c2noc([C@@H]3C[C@@H](O)CN3Cc3ccccn3)n2)cc1	KDM5B inh inconclusive
O=C(NCc1nnc2ccc(-c3ccc(F)cc3)nn12)c1cccc(OC(F)(F)F)c1	KDM5B inh inconclusive
